Drawing on ChEMBL document CHEMBL1961873, “Compounds: GSK PKIS; Assays: Nanosyn kinase panel” (2012), this text covers inhibition for eight molecules.

In general, inhibition refers to the change of the read-out against control, counted positive when it falls.

Assay [1] deals with T1, Tyrosine-protein kinase receptor TYRO3 (Homo sapiens) (UniProt Q06418).
T1 sequence (whole entry): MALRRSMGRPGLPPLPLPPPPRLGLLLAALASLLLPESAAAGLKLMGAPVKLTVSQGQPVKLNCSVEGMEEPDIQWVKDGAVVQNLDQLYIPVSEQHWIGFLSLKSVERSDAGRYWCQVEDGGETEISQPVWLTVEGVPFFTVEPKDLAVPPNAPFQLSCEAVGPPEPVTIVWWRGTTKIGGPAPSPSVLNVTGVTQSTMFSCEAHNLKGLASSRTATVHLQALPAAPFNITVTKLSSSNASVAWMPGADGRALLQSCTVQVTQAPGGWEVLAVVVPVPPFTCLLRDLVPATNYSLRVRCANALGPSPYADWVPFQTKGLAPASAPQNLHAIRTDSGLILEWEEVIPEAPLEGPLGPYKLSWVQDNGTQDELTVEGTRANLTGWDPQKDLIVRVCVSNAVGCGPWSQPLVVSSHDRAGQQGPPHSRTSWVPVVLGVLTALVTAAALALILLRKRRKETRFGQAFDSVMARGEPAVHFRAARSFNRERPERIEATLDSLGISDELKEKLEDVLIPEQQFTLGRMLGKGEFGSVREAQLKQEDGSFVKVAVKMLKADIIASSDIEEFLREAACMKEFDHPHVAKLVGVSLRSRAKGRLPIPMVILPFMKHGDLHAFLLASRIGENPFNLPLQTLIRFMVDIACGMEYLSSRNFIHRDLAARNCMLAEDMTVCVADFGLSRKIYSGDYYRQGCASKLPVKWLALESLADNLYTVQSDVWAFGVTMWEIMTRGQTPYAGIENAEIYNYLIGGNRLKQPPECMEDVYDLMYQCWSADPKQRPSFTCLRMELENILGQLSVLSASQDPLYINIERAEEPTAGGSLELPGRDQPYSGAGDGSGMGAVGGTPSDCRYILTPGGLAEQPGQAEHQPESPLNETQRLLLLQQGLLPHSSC
The following applies: at 1 µM.

Assay [2] concerns the target Tyrosine-protein kinase Yes (Homo sapiens) (UniProt P07947). Particulars: at 0.1 µM.
For assay [3] the target is unchanged. Particulars: at 1 µM.
Assay [4] has as its target T2, Tyrosine-protein kinase ZAP-70 (Homo sapiens) (UniProt P43403).
T2 sequence (whole entry): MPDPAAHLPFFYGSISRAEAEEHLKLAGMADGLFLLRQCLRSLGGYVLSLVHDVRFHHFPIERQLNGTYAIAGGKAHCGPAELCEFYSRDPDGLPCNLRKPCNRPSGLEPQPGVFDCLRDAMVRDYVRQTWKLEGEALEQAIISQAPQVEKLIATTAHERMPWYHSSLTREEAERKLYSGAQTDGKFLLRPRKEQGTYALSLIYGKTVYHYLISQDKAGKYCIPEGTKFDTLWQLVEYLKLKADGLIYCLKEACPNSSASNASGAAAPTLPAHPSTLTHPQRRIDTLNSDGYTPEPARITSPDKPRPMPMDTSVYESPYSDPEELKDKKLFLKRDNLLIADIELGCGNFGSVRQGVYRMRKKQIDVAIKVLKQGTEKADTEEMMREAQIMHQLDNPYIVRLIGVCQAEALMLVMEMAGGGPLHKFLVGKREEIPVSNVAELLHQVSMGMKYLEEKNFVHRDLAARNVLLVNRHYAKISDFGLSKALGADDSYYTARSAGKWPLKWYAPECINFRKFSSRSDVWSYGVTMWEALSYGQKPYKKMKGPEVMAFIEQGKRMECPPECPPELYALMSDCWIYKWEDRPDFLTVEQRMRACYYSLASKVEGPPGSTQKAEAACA
Particulars: at 0.1 µM.

In assay [5] the target is T2, Tyrosine-protein kinase ZAP-70 (Homo sapiens). Particulars: at 1 µM.
Assay [6] concerns the target Serine/threonine-protein kinase B-raf (Homo sapiens) (UniProt P15056). The following applies: at 0.1 µM.
For assay [7] the target is unchanged. The following applies: at 1 µM.
For assay [8], the system named is Serine/threonine-protein kinase B-raf (Homo sapiens), P15056 [V600E]. Particulars: at 0.1 µM.
For assay [9] the test system is unchanged. The following applies: at 1 µM.
In assay [10] the target is RAF proto-oncogene serine/threonine-protein kinase (Homo sapiens) (UniProt P04049). Particulars: at 0.1 µM.
The target in assay [11] is T3, Interleukin-1 receptor-associated kinase 4 (Homo sapiens) (UniProt Q9NWZ3).
T3 sequence (whole entry): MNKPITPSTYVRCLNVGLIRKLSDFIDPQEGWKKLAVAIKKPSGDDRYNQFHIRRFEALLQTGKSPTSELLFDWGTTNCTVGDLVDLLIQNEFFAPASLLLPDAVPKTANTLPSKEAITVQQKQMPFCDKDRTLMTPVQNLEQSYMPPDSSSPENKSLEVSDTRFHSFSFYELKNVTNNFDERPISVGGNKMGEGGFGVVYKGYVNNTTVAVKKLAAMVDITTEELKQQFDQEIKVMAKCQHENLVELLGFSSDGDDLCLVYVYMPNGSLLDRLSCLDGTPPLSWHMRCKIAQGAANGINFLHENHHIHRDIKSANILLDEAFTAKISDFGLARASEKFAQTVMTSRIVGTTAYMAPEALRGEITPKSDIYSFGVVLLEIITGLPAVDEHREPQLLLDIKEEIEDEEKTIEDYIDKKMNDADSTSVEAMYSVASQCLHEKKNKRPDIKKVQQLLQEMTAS
Particulars: at 0.1 µM.

Assay [12] addresses T3, Interleukin-1 receptor-associated kinase 4 (Homo sapiens). The following applies: at 1 µM.
The target in assay [13] is Leucine-rich repeat serine/threonine-protein kinase 2 (Homo sapiens) (UniProt Q5S007). Particulars: at 0.1 µM.
Assay [14] shares this target. The following applies: at 1 µM.
Assay [15] has as its system Leucine-rich repeat serine/threonine-protein kinase 2 (Homo sapiens), Q5S007 [G2019S]. The following applies: at 0.1 µM.
For assay [16] the test system is unchanged. Particulars: at 1 µM.
Assay [17] addresses RAF proto-oncogene serine/threonine-protein kinase (Homo sapiens) (UniProt P04049). The following applies: at 1 µM.

Sequence of Leucine-rich repeat serine/threonine-protein kinase 2 (Homo sapiens), Q5S007 [G2019S] (Q5S007 whole entry G2019S): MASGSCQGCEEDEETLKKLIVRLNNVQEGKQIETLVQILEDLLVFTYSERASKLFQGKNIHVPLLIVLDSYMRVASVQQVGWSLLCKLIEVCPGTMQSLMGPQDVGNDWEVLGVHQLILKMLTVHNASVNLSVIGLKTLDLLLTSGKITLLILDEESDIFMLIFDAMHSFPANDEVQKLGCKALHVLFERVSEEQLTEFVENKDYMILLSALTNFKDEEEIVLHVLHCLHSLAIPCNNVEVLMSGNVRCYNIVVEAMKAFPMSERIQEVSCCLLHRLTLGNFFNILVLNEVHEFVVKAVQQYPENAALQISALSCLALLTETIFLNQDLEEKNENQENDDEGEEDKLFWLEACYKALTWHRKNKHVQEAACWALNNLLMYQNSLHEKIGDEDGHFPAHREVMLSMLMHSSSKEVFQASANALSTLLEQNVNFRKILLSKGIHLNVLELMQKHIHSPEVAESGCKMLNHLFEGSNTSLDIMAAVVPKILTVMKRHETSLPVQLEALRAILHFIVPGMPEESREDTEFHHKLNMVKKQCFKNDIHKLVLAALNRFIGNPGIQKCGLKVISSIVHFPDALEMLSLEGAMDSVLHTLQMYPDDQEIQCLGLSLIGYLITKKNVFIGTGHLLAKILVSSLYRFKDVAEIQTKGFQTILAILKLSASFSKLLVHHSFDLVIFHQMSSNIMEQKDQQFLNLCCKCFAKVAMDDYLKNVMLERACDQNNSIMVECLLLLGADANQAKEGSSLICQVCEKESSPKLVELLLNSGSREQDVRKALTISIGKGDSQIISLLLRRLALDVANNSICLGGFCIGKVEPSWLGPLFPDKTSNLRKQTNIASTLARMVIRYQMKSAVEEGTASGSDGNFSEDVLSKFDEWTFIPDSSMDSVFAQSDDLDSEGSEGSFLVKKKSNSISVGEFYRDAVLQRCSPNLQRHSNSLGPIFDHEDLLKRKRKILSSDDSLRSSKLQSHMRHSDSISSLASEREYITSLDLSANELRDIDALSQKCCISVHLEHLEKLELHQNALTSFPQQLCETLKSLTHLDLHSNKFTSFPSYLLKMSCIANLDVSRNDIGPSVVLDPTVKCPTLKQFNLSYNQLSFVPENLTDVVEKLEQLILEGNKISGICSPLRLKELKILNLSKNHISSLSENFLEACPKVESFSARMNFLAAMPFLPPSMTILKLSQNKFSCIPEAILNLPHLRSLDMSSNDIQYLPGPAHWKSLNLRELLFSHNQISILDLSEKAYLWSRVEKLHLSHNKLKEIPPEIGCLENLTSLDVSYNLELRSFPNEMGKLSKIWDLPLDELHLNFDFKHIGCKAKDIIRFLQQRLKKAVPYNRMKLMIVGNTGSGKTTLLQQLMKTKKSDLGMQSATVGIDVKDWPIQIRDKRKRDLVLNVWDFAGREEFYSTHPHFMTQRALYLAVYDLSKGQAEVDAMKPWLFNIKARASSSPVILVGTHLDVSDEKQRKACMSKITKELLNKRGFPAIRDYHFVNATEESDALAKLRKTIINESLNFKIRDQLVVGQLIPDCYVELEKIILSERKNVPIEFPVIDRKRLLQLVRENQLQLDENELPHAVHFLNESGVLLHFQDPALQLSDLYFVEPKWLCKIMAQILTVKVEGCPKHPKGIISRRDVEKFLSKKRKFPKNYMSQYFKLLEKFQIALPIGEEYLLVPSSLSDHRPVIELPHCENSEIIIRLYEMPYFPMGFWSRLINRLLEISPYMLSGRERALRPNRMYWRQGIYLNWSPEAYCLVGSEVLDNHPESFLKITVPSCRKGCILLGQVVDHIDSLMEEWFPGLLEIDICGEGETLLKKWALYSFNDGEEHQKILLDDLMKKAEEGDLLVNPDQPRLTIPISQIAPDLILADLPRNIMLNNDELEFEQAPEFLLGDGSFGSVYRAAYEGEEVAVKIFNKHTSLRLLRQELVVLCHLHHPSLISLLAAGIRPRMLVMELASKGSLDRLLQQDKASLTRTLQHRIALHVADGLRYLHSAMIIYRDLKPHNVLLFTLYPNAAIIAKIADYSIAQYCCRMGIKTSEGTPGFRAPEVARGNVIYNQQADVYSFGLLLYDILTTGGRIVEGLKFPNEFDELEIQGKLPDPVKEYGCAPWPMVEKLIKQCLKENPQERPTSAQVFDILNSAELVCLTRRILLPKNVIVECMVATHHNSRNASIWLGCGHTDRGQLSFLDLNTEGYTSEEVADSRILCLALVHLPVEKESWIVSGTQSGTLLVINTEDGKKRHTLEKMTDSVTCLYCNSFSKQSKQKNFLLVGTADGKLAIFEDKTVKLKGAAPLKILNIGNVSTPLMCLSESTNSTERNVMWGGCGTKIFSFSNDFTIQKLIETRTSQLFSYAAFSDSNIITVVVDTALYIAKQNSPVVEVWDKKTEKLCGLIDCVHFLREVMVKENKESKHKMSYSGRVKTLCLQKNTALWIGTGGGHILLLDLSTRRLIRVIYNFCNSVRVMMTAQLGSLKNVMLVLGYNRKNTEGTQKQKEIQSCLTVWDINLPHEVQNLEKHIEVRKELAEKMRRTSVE
Sequence of RAF proto-oncogene serine/threonine-protein kinase (Homo sapiens) (P04049 whole entry): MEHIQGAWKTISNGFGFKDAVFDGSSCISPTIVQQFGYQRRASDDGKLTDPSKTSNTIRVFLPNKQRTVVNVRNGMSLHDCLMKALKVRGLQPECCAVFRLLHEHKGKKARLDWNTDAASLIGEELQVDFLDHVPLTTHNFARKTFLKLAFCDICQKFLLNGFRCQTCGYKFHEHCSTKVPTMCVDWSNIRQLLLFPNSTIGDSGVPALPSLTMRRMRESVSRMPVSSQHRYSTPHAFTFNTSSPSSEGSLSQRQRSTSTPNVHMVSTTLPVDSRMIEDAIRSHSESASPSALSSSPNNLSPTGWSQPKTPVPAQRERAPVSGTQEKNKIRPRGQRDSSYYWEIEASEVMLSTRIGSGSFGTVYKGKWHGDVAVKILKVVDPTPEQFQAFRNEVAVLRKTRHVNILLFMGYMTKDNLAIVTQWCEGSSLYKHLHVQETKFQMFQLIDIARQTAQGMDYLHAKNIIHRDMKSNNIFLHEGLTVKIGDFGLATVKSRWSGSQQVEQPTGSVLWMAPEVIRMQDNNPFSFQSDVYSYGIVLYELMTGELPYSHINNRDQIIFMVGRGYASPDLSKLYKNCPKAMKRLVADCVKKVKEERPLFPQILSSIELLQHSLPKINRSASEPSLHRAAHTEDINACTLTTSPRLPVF
Sequence of Tyrosine-protein kinase Yes (Homo sapiens) (P07947 2-543 limits assumed): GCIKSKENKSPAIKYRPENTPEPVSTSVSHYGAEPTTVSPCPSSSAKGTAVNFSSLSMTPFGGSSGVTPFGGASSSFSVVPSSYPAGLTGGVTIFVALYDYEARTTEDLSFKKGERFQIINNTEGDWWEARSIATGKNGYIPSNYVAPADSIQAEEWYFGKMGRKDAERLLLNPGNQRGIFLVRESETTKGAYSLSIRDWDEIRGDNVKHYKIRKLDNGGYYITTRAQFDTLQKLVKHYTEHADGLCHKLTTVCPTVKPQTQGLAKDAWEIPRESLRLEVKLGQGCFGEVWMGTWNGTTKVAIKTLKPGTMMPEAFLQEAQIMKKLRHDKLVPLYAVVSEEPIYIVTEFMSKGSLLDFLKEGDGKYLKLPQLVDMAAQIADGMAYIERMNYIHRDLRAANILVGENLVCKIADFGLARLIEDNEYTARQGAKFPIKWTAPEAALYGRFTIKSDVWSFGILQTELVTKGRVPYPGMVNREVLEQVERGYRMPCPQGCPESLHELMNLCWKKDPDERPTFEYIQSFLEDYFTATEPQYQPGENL
Sequence of Serine/threonine-protein kinase B-raf (Homo sapiens), P15056 [V600E] (P15056 whole entry V600E): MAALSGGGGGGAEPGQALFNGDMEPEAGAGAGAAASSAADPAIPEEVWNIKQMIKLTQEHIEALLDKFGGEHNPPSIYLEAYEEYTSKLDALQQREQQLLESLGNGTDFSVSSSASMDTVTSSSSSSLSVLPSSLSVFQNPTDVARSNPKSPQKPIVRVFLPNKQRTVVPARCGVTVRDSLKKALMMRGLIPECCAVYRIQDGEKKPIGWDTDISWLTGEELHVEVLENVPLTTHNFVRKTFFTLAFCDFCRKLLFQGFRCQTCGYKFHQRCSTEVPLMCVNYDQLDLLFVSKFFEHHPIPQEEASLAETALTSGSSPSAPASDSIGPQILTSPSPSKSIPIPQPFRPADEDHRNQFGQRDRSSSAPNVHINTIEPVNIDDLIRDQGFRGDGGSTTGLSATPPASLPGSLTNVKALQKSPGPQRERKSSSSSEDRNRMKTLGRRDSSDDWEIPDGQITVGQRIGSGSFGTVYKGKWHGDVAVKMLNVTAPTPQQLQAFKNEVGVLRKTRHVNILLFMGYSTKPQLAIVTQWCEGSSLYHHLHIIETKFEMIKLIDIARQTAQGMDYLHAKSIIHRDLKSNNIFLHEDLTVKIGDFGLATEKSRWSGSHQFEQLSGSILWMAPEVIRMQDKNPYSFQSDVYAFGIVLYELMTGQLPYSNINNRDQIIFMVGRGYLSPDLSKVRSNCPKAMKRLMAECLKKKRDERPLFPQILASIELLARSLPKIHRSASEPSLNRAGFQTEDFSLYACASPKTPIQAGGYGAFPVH
Sequence of Leucine-rich repeat serine/threonine-protein kinase 2 (Homo sapiens) (Q5S007 whole entry): as the sequence (Q5S007 whole entry G2019S) above, with S2019G counted along it
Sequence of Serine/threonine-protein kinase B-raf (Homo sapiens) (P15056 whole entry): as the sequence (P15056 whole entry V600E) above, with E600V counted along it

Consider `Cc1ccc(O)cc1Nc1ccnc2cc(-c3ccccn3)ccc12`, for which the inhibition in [1] was 13.9%; in [2] it was 58.2%; in assay [3], 90.7%; in [4], 0.52%; in assay [5], 4.03%; in assay [6], 9.05%. For the same molecule, the inhibition was 12.1% in assay [7]; 8.35% in assay [8]; 9.49% in assay [9]; -1.1% in assay [10]; -3.41% in [11]; 2.33% in assay [12]. Also, the inhibition in [13] worked out at 5.01%; in [14], 11.4%; in assay [15], 7.5%; in assay [16] it was 31.1%.
Regarding `Fc1ccc(-c2cc(-c3c[nH]nc3-c3ccccn3)ccn2)cc1`, the inhibition in assay [1] stood at 5.06%; in assay [2], 5.64%; in assay [3], 9.04%; in assay [4], 2.71%; in [5] it was 2.35%; in assay [6], 6.7%. Also, the inhibition in assay [7] was 8.05%; in assay [8], 9.04%; in [9], 6.61%; in assay [10], 0.68%; in [17] it was -1.83%; in [11] it was 2.71%. Moreover, the inhibition in assay [12] was found to be 1.76%; in assay [13], 2.24%; in assay [14], 5.28%; in [15], 3.03%; in assay [16], 4.92%.
As to `c1ccc(COc2ccc(Nc3ncnc4ccc(-c5ccco5)cc34)cc2)cc1`, the inhibition in assay [1] is 1.86%; in [2] it was 3.28%; in assay [3], 13.1%; in assay [4] it was -2.15%; in [5], 0.17%; in assay [6], 1.52%. The inhibition is 1.99% in assay [7]; 2.01% in assay [8]; 3.23% in assay [9]; 11.2% in assay [10]; 6.05% in assay [17]; 0.92% in assay [11]. The inhibition in assay [12] stood at 1.06%; in assay [13] it was 4.27%; in assay [14] it was 3.99%; in assay [15], 3.97%; in assay [16] it was 1.89%.
Regarding `CCn1c(-c2nonc2N)nc2ccccc21`, the inhibition in assay [1] was 0.63%; in assay [2], -0.03%; in assay [3], -1.08%; in [4], 1%; in assay [5], -0.17%; in assay [6], 3.74%. In addition, the inhibition in assay [7] was 4.94%; in assay [8], 3.64%; in [9], 4.52%; in assay [10] it was 2.9%; in assay [17] it was 2.78%; in assay [11], -0.13%. For the same molecule, the inhibition turned out to be 1.55% in assay [12]; 6.41% in assay [13]; 8.23% in [14]; 5% in assay [15]; 13.7% in assay [16].
Regarding `CN1CCC(n2cnc(-c3ccc(F)cc3)c2-c2ccnc(Nc3ccccc3)n2)CC1`, the inhibition in assay [1] stood at 2.25%; in assay [2], 8.83%; in assay [3] it was 42.3%; in [4], 1.81%; in assay [6], 3.78%; in assay [7], 4.47%. The inhibition in [8] is 3.27%; in assay [9], 6.57%; in [10] it was -3.04%; in assay [17], -0.18%; in assay [11], 1.95%; in assay [12], 1.28%. For the same molecule, the inhibition in [13] amounted to 1.16%; in assay [14] it was 3.05%; in assay [15], 1.22%; in assay [16], 5.12%.
With `Cc1ccc2c(-c3ccnc(Nc4ccccc4)n3)c(-c3ccc(F)cc3)nn2n1`, the inhibition in assay [1] was 25.6%; in [2], 58.4%; in assay [3] it was 92.1%; in assay [4], 2.85%; in assay [5], 2.04%; in [6], 6.37%. Besides, the inhibition in [7] is 15.5%; in assay [8], 4.53%; in assay [9], 13%; in [10] it was -2.73%; in assay [11] it was -2.94%; in [12] it was 1.87%. The inhibition in [13] is 3.22%; in assay [14] it was 7.93%; in assay [15], 3.36%; in assay [16], 7.63%.
On to `N#Cc1c(NC(=O)c2ccc(F)cc2)sc2c1CCCC2`, for which the inhibition in [1] worked out at 2.87%; in assay [2], 0.59%; in assay [3], 4.07%; in assay [4], 1.26%; in assay [5], 2.47%; in assay [6] it was 1.72%. Moreover, the inhibition is 3.03% in [7]; 1.04% in [8]; 2.86% in assay [9]; -3.13% in assay [10]; 1.78% in assay [11]; 0.51% in assay [12]. The inhibition was 0.58% in [13], 1.04% in assay [14], 1.92% in assay [15] and 5.12% in assay [16].
For the molecule `c1ccc(-c2nc3n(c2-c2ccc4c(c2)OCO4)CCC3)nc1`, the inhibition amounted to 1.8% in [1]; 1.3% in assay [2]; 3.94% in assay [3]; 4.17% in assay [4]; 1.94% in [5]; 2.61% in assay [6]. The inhibition was 2.48% in assay [7]; 2.01% in assay [8]; 3.56% in assay [9]; -0.19% in assay [10]; -1.34% in [17]; 0.9% in [11]. For the same molecule, the inhibition in assay [12] came to 0.56%; in assay [13], 1.19%; in assay [14], 3.89%; in assay [15] it was 2.25%; in [16], 3.64%.
